Measured values published in the supplement of paper PMC10849652.
The full data set covers some 7,900 targets. This sample favours those with a hit. About 0.6% of all pairs of compound and target were hits.

How the values were obtained:
Experiment in all cases: log2 fold change, soluble protein after heating vs DMSO (PISA); higher = thermal stabilisation; K562 cells, 10 uM, 30 min; active = over 0.2 and 3.5 SD of the protein, either way, in both replicates (recomputed)
saracatinib = compound: CN1CCN(CCOc2cc(OC3CCOCC3)c3c(Nc4c(Cl)ccc5c4OCO5)ncnc3c2)CC1 [saracatinib]
In short: (§1)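 K562 cells at 2×10^6 cells/mL were treated for 30 min with 10 μM compound, and aliquots were heated for 3 min over 48°C-58°C before pooling. Extraction used PBS with 0.5% NP-40 at 4°C, and soluble protein was the supernatant after 21,000xg for 90 min, measured by TMTpro 16plex LC-MS/MS with channel sums equalised. Thermal stability values, relative to control samples and from duplicates, are log2 fold changes.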

sotrastaurin = compound: CN1CCN(c2nc(C3=C(c4c[nH]c5ccccc45)C(=O)NC3=O)c3ccccc3n2)CC1 [sotrastaurin]
In short: as §1

alvocidib = compound: CN1CC[C@H](c2c(O)cc(O)c3c(=O)cc(-c4ccccc4Cl)oc23)[C@H](O)C1 [alvocidib]
In short: as §1

Tubastatin A = compound: CN1CCc2c(c3ccccc3n2Cc2ccc(C(=O)NO)cc2)C1 [Tubastatin A]
In short: as §1

[1] = compound: CNC(=O)C1=CC=CC=C1NC2=NC(=NC=C2Cl)NC3=C(C=C(C=C3)N4CCOCC4)OC
In short: as §1

defactinib = compound: CNC(=O)c1ccc(Nc2ncc(C(F)(F)F)c(NCc3nccnc3N(C)S(C)(=O)=O)n2)cc1 [defactinib]
In short: as §1

rucaparib = compound: CNCc1ccc(-c2[nH]c3cc(F)cc4c3c2CCNC4=O)cc1 [rucaparib]
In short: as §1

[2] = compound: CNc1nc(-c2ccc3c(N)n[nH]c3c2)cc(N2C[C@@H](C(=O)NC3CCCCC3)CC[C@H]2C)n1
In short: as §1

encorafenib = compound: COC(=O)N[C@@H](C)CNc1nccc(-c2cn(C(C)C)nc2-c2cc(Cl)cc(NS(C)(=O)=O)c2F)n1 [encorafenib]
In short: as §1

[3] = compound: COC(=O)[C@H](CCSC)NC(=O)C1=C(C=C(C=C1)NC[C@H](CS)N)C2=CC=CC=C2
In short: as §1

[4] = compound: COC1=CC=C(C=C1)CN2C=CC3=C2C=C(C=C3)C(=O)NO
In short: as §1

filanesib = compound: CON(C)C(=O)N1N=C(c2cc(F)ccc2F)S[C@@]1(CCCN)c1ccccc1 [filanesib]
In short: as §1

zotarolimus = compound: CO[C@H]1C[C@@H]2CC[C@@H](C)[C@@](O)(O2)C(=O)C(=O)N2CCCC[C@H]2C(=O)O[C@H]([C@H](C)C[C@@H]2CC[C@H](n3cnnn3)[C@H](OC)C2)CC(=O)[C@H](C)/C=C(\C)[C@@H](O)[C@@H](OC)C(=O)[C@H](C)C[C@H](C)/C=C/C=C/C=C/1C [zotarolimus]
In short: as §1

idasanutlin = compound: COc1cc(C(=O)O)ccc1NC(=O)[C@@H]1N[C@@H](CC(C)(C)C)[C@](C#N)(c2ccc(Cl)cc2F)[C@H]1c1cccc(Cl)c1F [idasanutlin]
In short: as §1

alisertib = compound: COc1cc(Nc2ncc3c(n2)-c2ccc(Cl)cc2C(c2c(F)cccc2OC)=NC3)ccc1C(=O)O [alisertib]
In short: as §1

[5] = compound: COc1cc2nc(-c3cc(F)ccc3O)nc(N[C@@H]3CNC[C@H]3C(C)(C)O)c2cc1OC
In short: as §1

gefitinib = compound: COc1cc2ncnc(Nc3ccc(F)c(Cl)c3)c2cc1OCCCN1CCOCC1 [gefitinib]
In short: as §1

[6] = compound: COc1cccc2cc(-c3nc([C@H]4CC[C@H](C(=O)O)CC4)n4ncnc(N)c34)[nH]c12
In short: as §1

lapatinib = compound: CS(=O)(=O)CCNCc1ccc(-c2ccc3ncnc(Nc4ccc(OCc5cccc(F)c5)c(Cl)c4)c3c2)o1 [lapatinib]
In short: as §1

pictilisib = compound: CS(=O)(=O)N1CCN(Cc2cc3nc(-c4cccc5[nH]ncc45)nc(N4CCOCC4)c3s2)CC1 [pictilisib]
In short: as §1

Measured: log2 fold change

MDC1 (UniProt Q14676)
inactive: saracatinib -0.194 | sotrastaurin -0.003 | alvocidib 0.027 | Tubastatin A 0.011 | [1] -0.162 | defactinib -0.012 | rucaparib 0.082 | [2] 0.119 | encorafenib 0.075 | [3] -0.067 | [4] -0.055 | filanesib 0.223 | zotarolimus 0.005 | idasanutlin 0.283 | alisertib -0.028 | [5] -0.01 | gefitinib 0.032 | [6] -0.045 | lapatinib 0.077 | pictilisib 0.08

KPNA6 (UniProt O60684)
inactive: saracatinib -0.004 | sotrastaurin -0.117 | alvocidib -0.073 | Tubastatin A 0.008 | [1] 0.082 | defactinib -0.06 | rucaparib 0.092 | [2] -0.042 | encorafenib 0.12 | [3] -0.099 | [4] 0.193 | filanesib 0.115 | zotarolimus 0.169 | idasanutlin -0.031 | alisertib -0.01 | [5] 0.056 | gefitinib 0.048 | [6] -0.066 | lapatinib -0.018 | pictilisib -0.017

MAP2K3 isoform 3 (UniProt P46734)
inactive: saracatinib 0.024 | sotrastaurin 0.017 | alvocidib -0.029 | Tubastatin A -0.045 | [1] -0.025 | defactinib -0.063 | rucaparib 0.058 | [2] -0.061 | encorafenib -0.02 | [3] 0.003 | [4] 0.076 | filanesib 0.01 | zotarolimus -0.018 | idasanutlin -0.019 | alisertib 0.152 | [5] 0.166 | gefitinib -0.086 | [6] -0.022 | lapatinib -0.079 | pictilisib 0.07

KHDC4 (UniProt Q7Z7F0)
inactive: saracatinib -0.139 | sotrastaurin 0.027 | alvocidib -0.15 | Tubastatin A 0.052 | [1] 0.019 | defactinib -0.058 | rucaparib -0.058 | [2] 0.023 | encorafenib 0.008 | [3] -0.023 | [4] 0.14 | filanesib -0.025 | zotarolimus 0.035 | idasanutlin -0.043 | alisertib -0.003 | [5] 0.025 | gefitinib 0.015 | [6] -0.026 | lapatinib -0.025 | pictilisib -0.028

LUC7L (UniProt Q9NQ29)
Chain of UniProt Q9NQ29 (Q9NQ29 whole entry, looked up): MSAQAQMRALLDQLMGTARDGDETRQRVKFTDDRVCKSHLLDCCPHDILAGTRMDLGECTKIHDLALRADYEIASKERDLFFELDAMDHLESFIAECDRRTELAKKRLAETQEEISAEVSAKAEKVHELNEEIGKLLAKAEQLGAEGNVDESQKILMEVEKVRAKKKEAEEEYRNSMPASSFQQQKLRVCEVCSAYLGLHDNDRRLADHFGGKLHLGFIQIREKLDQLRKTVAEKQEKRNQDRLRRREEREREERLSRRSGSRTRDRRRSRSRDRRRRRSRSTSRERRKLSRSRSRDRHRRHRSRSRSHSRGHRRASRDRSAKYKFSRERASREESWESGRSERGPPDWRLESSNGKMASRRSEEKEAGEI
inactive: saracatinib -0.005 | sotrastaurin 0.056 | alvocidib 0.062 | Tubastatin A 0.006 | [1] -0.119 | defactinib 0.022 | rucaparib 0.076 | [2] -0.049 | encorafenib 0.039 | [3] 0.022 | [4] -0.094 | filanesib 0.178 | zotarolimus -0.013 | idasanutlin 0.052 | alisertib -0.07 | [5] 0.024 | gefitinib -0.104 | [6] 0.017 | lapatinib 0.007 | pictilisib 0.092

MICOS13 (UniProt Q5XKP0)
Chain of UniProt Q5XKP0 (Q5XKP0 whole entry, looked up): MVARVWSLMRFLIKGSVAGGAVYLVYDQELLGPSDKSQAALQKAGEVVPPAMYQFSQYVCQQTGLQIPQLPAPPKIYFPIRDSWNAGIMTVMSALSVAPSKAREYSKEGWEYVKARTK
inactive: saracatinib 0.039 | sotrastaurin 0.01 | alvocidib -0.001 | Tubastatin A 0 | [1] 0.005 | defactinib -0.07 | rucaparib -0.041 | [2] -0.017 | encorafenib -0.028 | [3] -0.005 | [4] 0 | filanesib -0.095 | zotarolimus -0.048 | idasanutlin -0.144 | alisertib -0.014 | [5] -0.082 | gefitinib -0.032 | [6] 0.079 | lapatinib -0.063 | pictilisib -0.001

KEL (UniProt P23276)
inactive: saracatinib 0.09 | sotrastaurin -0.009 | alvocidib -0.044 | Tubastatin A 0.004 | [1] -0.091 | defactinib -0.038 | rucaparib 0.006 | [2] -0.026 | encorafenib -0.061 | [3] 0.03 | [4] -0.042 | filanesib 0.034 | zotarolimus -0.043 | idasanutlin 0.055 | alisertib 0.177 | [5] -0.015 | gefitinib 0.07 | [6] 0.176 | lapatinib -0.078 | pictilisib 0.194

LRPPRC (UniProt P42704)
inactive: saracatinib -0.281 | sotrastaurin -0.874 | alvocidib -0.58 | Tubastatin A 0.316 | [1] -0.241 | defactinib -0.346 | rucaparib 0.395 | [2] -0.175 | encorafenib 0.116 | [3] -0.103 | [4] 0.303 | filanesib -0.788 | zotarolimus -0.02 | idasanutlin 0 | alisertib 0.207 | [5] -0.638 | gefitinib -0.189 | [6] 0.119 | lapatinib -0.091 | pictilisib -0.119

LTO1 (UniProt Q8WV07)
active: [3] -0.314
inactive: saracatinib 0.071 | sotrastaurin -0.003 | alvocidib -0.01 | Tubastatin A -0.288 | [1] 0.01 | defactinib 0.051 | rucaparib 0.03 | [2] 0.073 | encorafenib -0.016 | [4] -0.06 | filanesib -0.06 | zotarolimus 0.062 | idasanutlin -0.093 | alisertib 0.118 | [5] 0.036 | gefitinib 0.017 | [6] -0.001 | lapatinib -0.016 | pictilisib 0.038

IRF3 (UniProt Q14653)
Chain of UniProt Q14653 (Q14653 whole entry, looked up): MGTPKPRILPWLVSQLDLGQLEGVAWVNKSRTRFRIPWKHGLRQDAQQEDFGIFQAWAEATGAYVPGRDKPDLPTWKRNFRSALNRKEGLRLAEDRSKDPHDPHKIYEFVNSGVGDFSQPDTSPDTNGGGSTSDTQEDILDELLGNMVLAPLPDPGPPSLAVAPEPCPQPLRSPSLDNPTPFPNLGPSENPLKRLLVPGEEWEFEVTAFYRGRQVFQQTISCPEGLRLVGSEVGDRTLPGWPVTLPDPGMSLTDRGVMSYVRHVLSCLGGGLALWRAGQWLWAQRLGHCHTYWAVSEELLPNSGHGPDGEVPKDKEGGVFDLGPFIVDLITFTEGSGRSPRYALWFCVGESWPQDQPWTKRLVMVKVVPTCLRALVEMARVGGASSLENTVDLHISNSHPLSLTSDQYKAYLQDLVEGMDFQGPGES
inactive: saracatinib 0.061 | sotrastaurin -0.043 | alvocidib -0.07 | Tubastatin A 0 | [1] 0.006 | defactinib -0.062 | rucaparib -0.057 | [2] -0.01 | encorafenib 0.014 | [3] -0.014 | [4] -0.075 | filanesib -0.141 | zotarolimus 0.021 | idasanutlin -0.073 | alisertib -0.085 | [5] -0.08 | gefitinib 0.011 | [6] 0.023 | lapatinib -0.003 | pictilisib 0.053

MAST4 (UniProt O15021)
Chain of UniProt O15021 (O15021 whole entry, looked up): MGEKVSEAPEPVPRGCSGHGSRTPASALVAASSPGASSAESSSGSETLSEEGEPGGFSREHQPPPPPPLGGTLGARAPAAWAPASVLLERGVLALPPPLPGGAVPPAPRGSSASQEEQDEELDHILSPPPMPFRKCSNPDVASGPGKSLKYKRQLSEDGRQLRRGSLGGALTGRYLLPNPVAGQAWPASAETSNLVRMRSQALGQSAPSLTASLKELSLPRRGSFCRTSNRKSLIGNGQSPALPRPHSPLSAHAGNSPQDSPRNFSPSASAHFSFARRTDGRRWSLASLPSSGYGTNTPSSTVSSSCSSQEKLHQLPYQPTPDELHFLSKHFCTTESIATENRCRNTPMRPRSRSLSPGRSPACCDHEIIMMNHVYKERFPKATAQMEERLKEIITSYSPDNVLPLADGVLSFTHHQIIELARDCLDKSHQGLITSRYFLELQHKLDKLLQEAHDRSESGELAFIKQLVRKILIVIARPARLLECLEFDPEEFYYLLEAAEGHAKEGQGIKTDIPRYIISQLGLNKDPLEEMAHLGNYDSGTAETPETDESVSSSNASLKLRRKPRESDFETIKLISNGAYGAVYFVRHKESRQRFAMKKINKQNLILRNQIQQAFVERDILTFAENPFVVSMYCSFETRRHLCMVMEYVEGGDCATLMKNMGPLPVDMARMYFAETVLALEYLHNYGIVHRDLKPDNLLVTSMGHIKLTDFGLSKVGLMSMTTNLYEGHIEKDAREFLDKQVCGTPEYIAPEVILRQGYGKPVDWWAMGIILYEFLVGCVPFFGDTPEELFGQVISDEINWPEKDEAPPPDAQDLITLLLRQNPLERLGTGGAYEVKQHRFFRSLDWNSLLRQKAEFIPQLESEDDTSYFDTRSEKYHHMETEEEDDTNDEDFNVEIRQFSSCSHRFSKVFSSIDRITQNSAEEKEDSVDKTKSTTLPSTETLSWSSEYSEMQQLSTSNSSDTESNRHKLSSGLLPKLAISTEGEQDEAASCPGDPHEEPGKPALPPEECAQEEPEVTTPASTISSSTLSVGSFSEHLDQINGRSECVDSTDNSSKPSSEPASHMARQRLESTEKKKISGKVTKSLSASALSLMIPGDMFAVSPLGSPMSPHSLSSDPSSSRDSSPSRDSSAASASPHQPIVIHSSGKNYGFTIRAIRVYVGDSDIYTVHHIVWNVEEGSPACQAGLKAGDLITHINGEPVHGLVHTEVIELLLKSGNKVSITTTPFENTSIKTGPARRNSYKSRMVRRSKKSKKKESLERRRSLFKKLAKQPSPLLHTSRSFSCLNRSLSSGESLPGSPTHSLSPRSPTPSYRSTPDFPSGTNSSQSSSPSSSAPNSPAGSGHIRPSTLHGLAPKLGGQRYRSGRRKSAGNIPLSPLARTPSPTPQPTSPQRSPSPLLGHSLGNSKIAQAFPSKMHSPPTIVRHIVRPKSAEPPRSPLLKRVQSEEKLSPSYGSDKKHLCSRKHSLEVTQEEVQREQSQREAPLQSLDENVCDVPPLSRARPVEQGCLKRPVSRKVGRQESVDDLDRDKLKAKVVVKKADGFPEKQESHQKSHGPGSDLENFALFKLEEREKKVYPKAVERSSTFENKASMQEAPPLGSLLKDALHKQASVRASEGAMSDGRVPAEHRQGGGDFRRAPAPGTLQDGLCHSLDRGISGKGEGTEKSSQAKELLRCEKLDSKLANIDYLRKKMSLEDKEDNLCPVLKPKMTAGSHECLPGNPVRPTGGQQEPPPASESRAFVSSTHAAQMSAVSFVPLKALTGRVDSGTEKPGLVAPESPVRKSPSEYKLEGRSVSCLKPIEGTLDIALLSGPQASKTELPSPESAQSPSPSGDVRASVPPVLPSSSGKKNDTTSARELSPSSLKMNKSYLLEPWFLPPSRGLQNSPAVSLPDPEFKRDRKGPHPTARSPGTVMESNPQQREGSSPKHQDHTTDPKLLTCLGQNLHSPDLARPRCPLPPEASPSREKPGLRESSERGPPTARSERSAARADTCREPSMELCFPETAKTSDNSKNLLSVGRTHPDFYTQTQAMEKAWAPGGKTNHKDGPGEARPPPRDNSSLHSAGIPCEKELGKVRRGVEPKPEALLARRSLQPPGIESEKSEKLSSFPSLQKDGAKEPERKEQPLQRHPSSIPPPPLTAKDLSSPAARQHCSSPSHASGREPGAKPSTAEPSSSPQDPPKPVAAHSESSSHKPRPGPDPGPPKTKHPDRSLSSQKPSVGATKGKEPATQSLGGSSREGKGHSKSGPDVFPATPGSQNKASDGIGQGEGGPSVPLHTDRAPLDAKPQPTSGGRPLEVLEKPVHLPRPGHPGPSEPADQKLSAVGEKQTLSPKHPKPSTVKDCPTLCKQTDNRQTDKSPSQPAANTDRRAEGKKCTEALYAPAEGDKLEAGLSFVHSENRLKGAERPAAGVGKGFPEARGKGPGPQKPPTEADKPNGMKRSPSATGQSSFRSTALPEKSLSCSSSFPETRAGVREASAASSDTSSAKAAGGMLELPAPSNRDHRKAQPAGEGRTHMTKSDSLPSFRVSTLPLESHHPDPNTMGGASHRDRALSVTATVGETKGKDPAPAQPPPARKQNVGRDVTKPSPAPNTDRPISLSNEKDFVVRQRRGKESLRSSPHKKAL
inactive: saracatinib 0.006 | sotrastaurin -0.103 | alvocidib -0.065 | Tubastatin A 0.012 | [1] -0.087 | defactinib -0.149 | rucaparib -0.101 | [2] -0.006 | encorafenib 0.042 | [3] -0.017 | [4] -0.023 | filanesib -0.114 | zotarolimus 0.035 | idasanutlin -0.103 | alisertib -0.073 | [5] -0.283 | gefitinib -0.031 | [6] 0.019 | lapatinib 0.046 | pictilisib -0.036

ILVBL (UniProt A1L0T0)
Chain of UniProt A1L0T0 (A1L0T0 whole entry, looked up): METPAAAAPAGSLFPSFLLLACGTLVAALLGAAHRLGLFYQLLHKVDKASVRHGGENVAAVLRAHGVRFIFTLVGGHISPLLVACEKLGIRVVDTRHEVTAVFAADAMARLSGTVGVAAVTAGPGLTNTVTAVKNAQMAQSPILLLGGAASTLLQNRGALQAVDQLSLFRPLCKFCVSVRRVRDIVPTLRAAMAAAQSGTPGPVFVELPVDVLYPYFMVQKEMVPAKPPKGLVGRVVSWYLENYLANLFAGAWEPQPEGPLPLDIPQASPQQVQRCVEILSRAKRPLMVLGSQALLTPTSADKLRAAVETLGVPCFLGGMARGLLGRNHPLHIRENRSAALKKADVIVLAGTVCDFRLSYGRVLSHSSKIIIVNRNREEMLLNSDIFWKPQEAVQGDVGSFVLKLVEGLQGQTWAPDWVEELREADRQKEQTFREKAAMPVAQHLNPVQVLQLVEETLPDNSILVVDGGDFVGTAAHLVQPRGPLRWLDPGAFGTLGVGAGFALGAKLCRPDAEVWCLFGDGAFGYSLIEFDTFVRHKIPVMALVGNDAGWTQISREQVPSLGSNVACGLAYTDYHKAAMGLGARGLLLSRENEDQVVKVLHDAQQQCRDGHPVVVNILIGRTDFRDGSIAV
inactive: saracatinib -0.022 | sotrastaurin 0.135 | alvocidib -0.162 | Tubastatin A -0.02 | [1] 0.002 | defactinib -0.054 | rucaparib -0.024 | [2] 0.052 | encorafenib 0.059 | [3] 0.019 | [4] -0.008 | filanesib 0.006 | zotarolimus 0.072 | idasanutlin -0.106 | alisertib -0.088 | [5] -0.001 | gefitinib 0.075 | [6] 0.082 | lapatinib -0.011 | pictilisib 0.031

KCT2 (UniProt Q8NC54)
Chain of UniProt Q8NC54 (Q8NC54 whole entry, looked up): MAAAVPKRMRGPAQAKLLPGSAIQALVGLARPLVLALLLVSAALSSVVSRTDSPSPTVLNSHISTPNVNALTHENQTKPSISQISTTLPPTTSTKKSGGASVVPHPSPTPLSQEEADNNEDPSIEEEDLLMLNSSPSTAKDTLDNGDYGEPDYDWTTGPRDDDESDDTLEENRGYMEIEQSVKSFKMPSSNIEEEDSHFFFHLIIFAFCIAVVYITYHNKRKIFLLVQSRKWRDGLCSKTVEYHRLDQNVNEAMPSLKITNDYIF
inactive: saracatinib 0.027 | sotrastaurin 0.042 | alvocidib -0.095 | Tubastatin A -0.003 | [1] 0.096 | defactinib -0.088 | rucaparib -0.008 | [2] 0.031 | encorafenib 0.063 | [3] -0.036 | [4] -0.015 | filanesib -0.036 | zotarolimus -0.044 | idasanutlin -0.029 | alisertib -0.074 | [5] 0.021 | gefitinib 0.032 | [6] 0.039 | lapatinib -0.002 | pictilisib 0.023

ME2 (UniProt P23368)
inactive: saracatinib 0.061 | sotrastaurin 0.014 | alvocidib 0.022 | Tubastatin A 0.026 | [1] 0.151 | defactinib -0.037 | rucaparib -0.011 | [2] -0.11 | encorafenib 0.015 | [3] 0.034 | [4] -0.037 | filanesib 0.012 | zotarolimus -0.052 | idasanutlin 0.196 | alisertib 0.002 | [5] 0.076 | gefitinib 0.023 | [6] -0.046 | lapatinib -0.003 | pictilisib 0.056

MIF (UniProt P14174)
inactive: saracatinib -0.029 | sotrastaurin -0.005 | alvocidib -0.001 | Tubastatin A -0.065 | [1] 0.82 | defactinib -0.019 | rucaparib 0.026 | [2] -0.105 | encorafenib -0.058 | [3] 0.06 | [4] 0.027 | filanesib 0.024 | zotarolimus 0.029 | idasanutlin 0.043 | alisertib 0.043 | [5] -0.082 | gefitinib 0.082 | [6] -0.043 | lapatinib -0.034 | pictilisib -0.141

IGFBP2 (UniProt P18065)
inactive: saracatinib -0.049 | sotrastaurin 0.223 | alvocidib 0.212 | Tubastatin A -0.032 | [1] -0.06 | defactinib 0.134 | rucaparib 0.003 | [2] -0.148 | encorafenib 0.028 | [3] -0.053 | [4] 0.117 | filanesib -0.238 | idasanutlin 0.439 | alisertib 0.11 | [5] -0.056 | gefitinib -0.228 | [6] 0.363 | lapatinib -0.025 | pictilisib -0.252
active: zotarolimus -0.846
